Assay outcomes as filed in PubChem BioAssay.
BCLXL inh: inhibitors of human Bcl-xL, primary screen, biochemical, fluorescence polarization, HTS. Bcl-2-like protein 1 (Homo sapiens), Q07817. GST-Bcl-xL / FITC-Bim BH3 peptide fluorescence polarization. inhibition, % at 10.9 µM. 320,000 tested, 0.7% active. AID 2129, 2009;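 active = inhibition above the mean of all tested compounds plus 3 SD, cutoff set per campaign, cut at about 30% in these data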;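 note: 0% = DMSO wells and 100% = unlabeled Bim-BH3 peptide competitor; inhibitors lower millipolarization by displacing the labeled peptide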
MCL1 BIM primary: inhibitors of MCL1 binding to BIM-BH3, primary screen, biochemical, fluorescence polarization | GST-MCL1 / FITC-Bim-BH3 fluorescence polarization | inhibition, % at 10.9 µM | 320,000 tested, 0.68% active | Induced myeloid leukemia cell differentiation protein Mcl-1 (Homo sapiens), Q07820;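 active = inhibition above the mean inhibition of all tested compounds plus 3 SD, set per campaign, cut at about 40% in these data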;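 note: 0% = DMSO wells and 100% = unlabeled Bim-BH3 peptide control; higher means more loss of mP so more displacement of Bim peptide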
Target sequence (Q07820 whole entry, looked up): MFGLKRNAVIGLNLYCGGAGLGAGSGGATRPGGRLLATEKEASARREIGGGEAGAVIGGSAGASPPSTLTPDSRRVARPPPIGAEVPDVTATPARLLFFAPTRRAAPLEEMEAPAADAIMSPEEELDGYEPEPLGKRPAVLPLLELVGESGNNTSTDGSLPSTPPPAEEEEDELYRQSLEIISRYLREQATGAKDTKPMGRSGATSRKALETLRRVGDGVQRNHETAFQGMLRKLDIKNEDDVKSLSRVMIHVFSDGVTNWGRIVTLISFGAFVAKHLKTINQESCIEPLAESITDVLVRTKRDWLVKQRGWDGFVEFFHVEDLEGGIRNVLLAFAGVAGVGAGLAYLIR
Mcl1-Bid inh: Mcl-1/Bid binding inhibitors, primary screen, biochemical, TR-FRET, 1536-well; 220,000 tested, 0.97% active; TR-FRET Mcl-1/Bid-Dy647 peptide binding; inhibition, % at 21.7 µM; AID 1021, 2008; Induced myeloid leukemia cell differentiation protein Mcl-1 (Homo sapiens), Q07820;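 active = compounds that cut the binding signal by more than half at the single screening dose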;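 note: His-tagged Mcl-1 with europium anti-His antibody binding Bid BH3 peptide; 0% = Mcl-1 plus peptide wells and 100% = peptide-only wells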
GLD-1 RNA inh: GLD-1/TGE RNA complex disruptors, primary screen, biochemical, fluorescence polarization; Female germline-specific tumor suppressor gld-1 (Caenorhabditis elegans), Q17339; purified GLD-1 + fluorescein TGE RNA; inhibition, % at 5.96 µM; 320,000 tested, 0.44% active;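 active = percent inhibition above a per-plate cutoff, the plate mean of test compounds plus 3 SD, cut at about 30% in these data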;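 note: 0% = DMSO wells with GLD-1 and probe and 100% = wells lacking GLD-1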
Mcl-1 Bim block: inhibitors of Bim peptide binding to Mcl-1, primary screen, biochemical, bead-based flow cytometry, multiplex. Bim peptide-Mcl-1 binding. inhibition, % at 10 µM. 190,000 tested, 0.1% active. AID 1009, 2008; in the data active = inhibition above about 40%;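 note: 0% = no compound tracer wells and 100% = peptide blocker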
Mcl1-Noxa inh: Mcl-1/Noxa binding inhibitors, primary screen, biochemical, TR-FRET, 1536-well. AID 1022, 2008. 220,000 tested, 1.5% active. inhibition, % at 21.7 µM. Induced myeloid leukemia cell differentiation protein Mcl-1 (Homo sapiens), Q07820. TR-FRET Mcl-1/Noxa peptide binding, 2 h;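 active = compounds that cut the protein-peptide binding signal by more than 50% relative to plate controls in a single-dose test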;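 note: His-tagged Mcl-1 with rhodamine Noxa BH3 peptide and terbium anti-His antibody; 0% = Mcl-1 plus Noxa peptide wells and 100% = peptide-only wells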
Bcl-xL conf: Bcl-xL inhibitors blocking Bim BH3 binding, confirmation, counter-screen for MCL1 inhibitor project, biochemical, fluorescence polarization. inhibition, % at 10.9 µM. shares compounds with MCL1 BIM primary. GST-Bcl-xL / FITC-Bim BH3 peptide FP binding. 1,700 tested, 54% active;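 active = inhibition above a cutoff equal to the mean inhibition of all tested compounds plus 3 SD, cut at about 30% in these data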;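 note: 0% = DMSO wells and 100% = unlabeled Bim BH3 control peptide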
MCL1 inh confirm: inhibitors of MCL1 binding to BIM-BH3, confirmation, biochemical, fluorescence polarization, triplicate. shares compounds with MCL1 BIM primary. GST-MCL1 / FITC-Bim-BH3 fluorescence polarization. inhibition, % at 10.9 µM. 1,700 tested, 61% active;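 active = inhibition above the average of all tested compounds plus 3 SD, cut at about 40% in these data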;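 note: 0% = DMSO wells and 100% = unlabeled Bim-BH3 control peptide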
* marks the source's active call; other numbers are inactive results; / = no result shown; + = active, no number. Compounds with a hit are over-represented: about 2.3% of the library has one in this group of screens.

SMILES	BCLXL inh	MCL1 BIM primary	Mcl1-Bid inh	GLD-1 RNA inh	Mcl-1 Bim block	Mcl1-Noxa inh	Bcl-xL conf	MCL1 inh confirm
CC1(c2ccc3c(c2)OCCCO3)NC(=O)N(CC(=O)Nc2cccc(C#N)c2)C1=O (stereo unspecified)	-1	-5	/	0	/	/	/	/
NC(=O)Cn1nc(-c2ccccc2)nc1-c1ccccc1	-2	-4	/	4	/	/	/	/
COc1ccc(/C=N/N=C2/NC(=O)CC(C(=O)O)S2)cc1 (stereo unspecified)	2	4	1	-8	0	12	/	/
CCCN1CCN(CCCNC(=O)c2ccc(CS(=O)c3ccccc3C)o2)CC1 (stereo unspecified)	8	5	/	1	/	/	/	/
CC(=O)c1c(C(C)=O)c(C)n(-c2ccc(C(=O)O)cc2)c1C	4	6	-26	0	-1	/	/	/
CC(C)CCN1C(=O)c2cccc3c(N)ccc(c23)C1=O	173*	+	/	185*	/	/	145*	164*
CCNc1ccc(Br)cc(C(=O)/C=C/c2ccc3c(c2)OCO3)c1=O	13	47*	-29	9	11	94*	-26	-45
O=C(O)C(C(=O)/C=C/c1ccco1)=C1SCCS1	26	51*	3	4	-1	-5	23	56*
Nc1ccc(O)c(-c2nc3ccccc3s2)c1	51*	61*	-65	16	-3	71*	37*	38
COc1ncnc2c1NC1=C(S2)C(=NCCC(=O)O)CC(C)(C)C1	144*	162*	9	103*	-3	25	171*	198*
COc1ccc(C2C=C(c3ccc(Br)s3)Nc3ncnn32)cc1OC (stereo unspecified)	189*	+	-58	146*	1	-6	140*	161*
O=C1N=c2ccccc2=C1c1sc(=S)n(Cc2ccccc2Cl)c1O	5	11	-22	-4	/	3	/	/
O=c1oc(-c2ccc(Br)o2)nc2ccccc12	5	98*	26	8	-13	37	-2	13
Cc1ccc2oc(C(=O)N3CCC(O)(c4cccc(C(F)(F)F)c4)CC3)c(C)c2c1	1	-1	/	17	/	/	/	/
CN(C)C1(CN=Cc2cc(Cl)cc([N+](=O)[O-])c2O)CCCCC1	8	60*	/	5	/	/	-3	2
O=C(Nc1ccc(Br)cc1)Nc1ccccc1Cl	-3	-10	-26	2	/	-18	/	/
COc1cc(OC)cc(C(=O)Nc2ccccc2-c2nnn(CC(=O)Nc3cc(C)on3)n2)c1	-2	-7	/	10	/	/	/	/
Cc1cccc(N2C(=O)c3cccc4c(N)ccc(c34)C2=O)c1	+	+	/	+	/	/	198*	+
O=C(O)/C(=C\c1ccco1)NC(=O)c1ccco1	3	5	/	7	/	/	/	/
CCC[C@@H]1CCCC/C=C\CCCC(=O)OCCN1C(=O)OC(C)(C)C	2	-1	/	-1	/	/	/	/
COC(=O)C1=C(CSc2nc3c(cc2C#N)CN(C)CC3)OC(N)=C(C#N)C1c1ccccc1F (stereo unspecified)	86*	100*	-23	48*	-5	34	23	21
CN(C)CC(C(=O)c1ccccc1)c1ccccc1 (stereo unspecified)	2	-5	6	3	0	14	/	/
O=C(N/N=C/c1ccc(-c2ccccc2C(=O)O)o1)c1cccs1	28	71*	0	6	2	79*	40*	73*
CCC(CC)C(=O)Nc1cccc(C(=O)Nc2ccc(S(N)(=O)=O)cc2)c1	1	0	-39	2	0	-1	/	/
